# Laboratory results as given in PubChem BioAssay AID2783 (National Center for Advancing Translational Sciences (NCATS), 2010).
# Records with an inconclusive call do not appear. Calls of active or inactive are those of the source. Calls come from the whole dose curve; as a rule, active = well fitted inhibition curve with a large enough effect in the polarisation, with a control signal flat (not every such curve was filed as active); inconclusive = small, poorly fitted or top-dose-only effect, or effect the other way, or a change in a side signal; inactive = no such curve, though single readings can be large or run the other way; the % refers to the polarisation.
# Target: Histone-lysine N-methyltransferase 2A (Homo sapiens) (UniProt Q03164)
# Test: Confirmation of Inhibitors Targeting the Menin-MLL Interaction in MLL Related Leukemias: Competition With Fluorescein Labeled MLL-derived Peptide
# Conditions: Fluorescence polarization, fluorescein-MLL peptide displacement from menin
# Excerpt: qHTS Assay for Inhibitors Targeting the Menin-MLL Interaction in MLL Related Leukemias
# NIH Chemical Genomics Center [NCGC]
# NIH Molecular Libraries Probe Centers Network [MLPCN]
# Assay Submitter (PI): Jolanta Grembecka, Tomasz Cierpicki, University of Virginia
# Translocations of the MLL (Mixed Lineage Leukemia) gene are frequently found in human leukemias affecting both children and adults. Fusion of MLL to one of more than 60 genes results in generation of oncogenic proteins upregulating Hox genes, which are vital to blood cell development. Patients harboring fusion of the MLL gene suffer from aggressive leukemias and respond poorly to available therapies. All of the oncogenic fusion proteins have a preserved N-terminal fragment of MLL that has been identified to interact with menin. It has been recently discovered that association with menin is critical to the leukemogenic activity of the MLL fusion oncoproteins. Selective targeting of the menin-MLL interaction could provide an attractive therapeutic approach to develop novel drugs for MLL-related leukemias. Small molecules blocking the menin-MLL interaction should reverse the oncogenic potential of MLL fusion proteins.
# We have developed and optimized a fluorescence polarization-based assay for the identification of Menin-MLL inhibitors. […]
# 5. Read fluorescence polarization for each label using the PerkinElmer Envision. […]
# Potency is the fitted concentration of half-maximal effect.
# Histone-lysine N-methyltransferase 2A (Homo sapiens), sequence (Q03164 whole entry, looked up): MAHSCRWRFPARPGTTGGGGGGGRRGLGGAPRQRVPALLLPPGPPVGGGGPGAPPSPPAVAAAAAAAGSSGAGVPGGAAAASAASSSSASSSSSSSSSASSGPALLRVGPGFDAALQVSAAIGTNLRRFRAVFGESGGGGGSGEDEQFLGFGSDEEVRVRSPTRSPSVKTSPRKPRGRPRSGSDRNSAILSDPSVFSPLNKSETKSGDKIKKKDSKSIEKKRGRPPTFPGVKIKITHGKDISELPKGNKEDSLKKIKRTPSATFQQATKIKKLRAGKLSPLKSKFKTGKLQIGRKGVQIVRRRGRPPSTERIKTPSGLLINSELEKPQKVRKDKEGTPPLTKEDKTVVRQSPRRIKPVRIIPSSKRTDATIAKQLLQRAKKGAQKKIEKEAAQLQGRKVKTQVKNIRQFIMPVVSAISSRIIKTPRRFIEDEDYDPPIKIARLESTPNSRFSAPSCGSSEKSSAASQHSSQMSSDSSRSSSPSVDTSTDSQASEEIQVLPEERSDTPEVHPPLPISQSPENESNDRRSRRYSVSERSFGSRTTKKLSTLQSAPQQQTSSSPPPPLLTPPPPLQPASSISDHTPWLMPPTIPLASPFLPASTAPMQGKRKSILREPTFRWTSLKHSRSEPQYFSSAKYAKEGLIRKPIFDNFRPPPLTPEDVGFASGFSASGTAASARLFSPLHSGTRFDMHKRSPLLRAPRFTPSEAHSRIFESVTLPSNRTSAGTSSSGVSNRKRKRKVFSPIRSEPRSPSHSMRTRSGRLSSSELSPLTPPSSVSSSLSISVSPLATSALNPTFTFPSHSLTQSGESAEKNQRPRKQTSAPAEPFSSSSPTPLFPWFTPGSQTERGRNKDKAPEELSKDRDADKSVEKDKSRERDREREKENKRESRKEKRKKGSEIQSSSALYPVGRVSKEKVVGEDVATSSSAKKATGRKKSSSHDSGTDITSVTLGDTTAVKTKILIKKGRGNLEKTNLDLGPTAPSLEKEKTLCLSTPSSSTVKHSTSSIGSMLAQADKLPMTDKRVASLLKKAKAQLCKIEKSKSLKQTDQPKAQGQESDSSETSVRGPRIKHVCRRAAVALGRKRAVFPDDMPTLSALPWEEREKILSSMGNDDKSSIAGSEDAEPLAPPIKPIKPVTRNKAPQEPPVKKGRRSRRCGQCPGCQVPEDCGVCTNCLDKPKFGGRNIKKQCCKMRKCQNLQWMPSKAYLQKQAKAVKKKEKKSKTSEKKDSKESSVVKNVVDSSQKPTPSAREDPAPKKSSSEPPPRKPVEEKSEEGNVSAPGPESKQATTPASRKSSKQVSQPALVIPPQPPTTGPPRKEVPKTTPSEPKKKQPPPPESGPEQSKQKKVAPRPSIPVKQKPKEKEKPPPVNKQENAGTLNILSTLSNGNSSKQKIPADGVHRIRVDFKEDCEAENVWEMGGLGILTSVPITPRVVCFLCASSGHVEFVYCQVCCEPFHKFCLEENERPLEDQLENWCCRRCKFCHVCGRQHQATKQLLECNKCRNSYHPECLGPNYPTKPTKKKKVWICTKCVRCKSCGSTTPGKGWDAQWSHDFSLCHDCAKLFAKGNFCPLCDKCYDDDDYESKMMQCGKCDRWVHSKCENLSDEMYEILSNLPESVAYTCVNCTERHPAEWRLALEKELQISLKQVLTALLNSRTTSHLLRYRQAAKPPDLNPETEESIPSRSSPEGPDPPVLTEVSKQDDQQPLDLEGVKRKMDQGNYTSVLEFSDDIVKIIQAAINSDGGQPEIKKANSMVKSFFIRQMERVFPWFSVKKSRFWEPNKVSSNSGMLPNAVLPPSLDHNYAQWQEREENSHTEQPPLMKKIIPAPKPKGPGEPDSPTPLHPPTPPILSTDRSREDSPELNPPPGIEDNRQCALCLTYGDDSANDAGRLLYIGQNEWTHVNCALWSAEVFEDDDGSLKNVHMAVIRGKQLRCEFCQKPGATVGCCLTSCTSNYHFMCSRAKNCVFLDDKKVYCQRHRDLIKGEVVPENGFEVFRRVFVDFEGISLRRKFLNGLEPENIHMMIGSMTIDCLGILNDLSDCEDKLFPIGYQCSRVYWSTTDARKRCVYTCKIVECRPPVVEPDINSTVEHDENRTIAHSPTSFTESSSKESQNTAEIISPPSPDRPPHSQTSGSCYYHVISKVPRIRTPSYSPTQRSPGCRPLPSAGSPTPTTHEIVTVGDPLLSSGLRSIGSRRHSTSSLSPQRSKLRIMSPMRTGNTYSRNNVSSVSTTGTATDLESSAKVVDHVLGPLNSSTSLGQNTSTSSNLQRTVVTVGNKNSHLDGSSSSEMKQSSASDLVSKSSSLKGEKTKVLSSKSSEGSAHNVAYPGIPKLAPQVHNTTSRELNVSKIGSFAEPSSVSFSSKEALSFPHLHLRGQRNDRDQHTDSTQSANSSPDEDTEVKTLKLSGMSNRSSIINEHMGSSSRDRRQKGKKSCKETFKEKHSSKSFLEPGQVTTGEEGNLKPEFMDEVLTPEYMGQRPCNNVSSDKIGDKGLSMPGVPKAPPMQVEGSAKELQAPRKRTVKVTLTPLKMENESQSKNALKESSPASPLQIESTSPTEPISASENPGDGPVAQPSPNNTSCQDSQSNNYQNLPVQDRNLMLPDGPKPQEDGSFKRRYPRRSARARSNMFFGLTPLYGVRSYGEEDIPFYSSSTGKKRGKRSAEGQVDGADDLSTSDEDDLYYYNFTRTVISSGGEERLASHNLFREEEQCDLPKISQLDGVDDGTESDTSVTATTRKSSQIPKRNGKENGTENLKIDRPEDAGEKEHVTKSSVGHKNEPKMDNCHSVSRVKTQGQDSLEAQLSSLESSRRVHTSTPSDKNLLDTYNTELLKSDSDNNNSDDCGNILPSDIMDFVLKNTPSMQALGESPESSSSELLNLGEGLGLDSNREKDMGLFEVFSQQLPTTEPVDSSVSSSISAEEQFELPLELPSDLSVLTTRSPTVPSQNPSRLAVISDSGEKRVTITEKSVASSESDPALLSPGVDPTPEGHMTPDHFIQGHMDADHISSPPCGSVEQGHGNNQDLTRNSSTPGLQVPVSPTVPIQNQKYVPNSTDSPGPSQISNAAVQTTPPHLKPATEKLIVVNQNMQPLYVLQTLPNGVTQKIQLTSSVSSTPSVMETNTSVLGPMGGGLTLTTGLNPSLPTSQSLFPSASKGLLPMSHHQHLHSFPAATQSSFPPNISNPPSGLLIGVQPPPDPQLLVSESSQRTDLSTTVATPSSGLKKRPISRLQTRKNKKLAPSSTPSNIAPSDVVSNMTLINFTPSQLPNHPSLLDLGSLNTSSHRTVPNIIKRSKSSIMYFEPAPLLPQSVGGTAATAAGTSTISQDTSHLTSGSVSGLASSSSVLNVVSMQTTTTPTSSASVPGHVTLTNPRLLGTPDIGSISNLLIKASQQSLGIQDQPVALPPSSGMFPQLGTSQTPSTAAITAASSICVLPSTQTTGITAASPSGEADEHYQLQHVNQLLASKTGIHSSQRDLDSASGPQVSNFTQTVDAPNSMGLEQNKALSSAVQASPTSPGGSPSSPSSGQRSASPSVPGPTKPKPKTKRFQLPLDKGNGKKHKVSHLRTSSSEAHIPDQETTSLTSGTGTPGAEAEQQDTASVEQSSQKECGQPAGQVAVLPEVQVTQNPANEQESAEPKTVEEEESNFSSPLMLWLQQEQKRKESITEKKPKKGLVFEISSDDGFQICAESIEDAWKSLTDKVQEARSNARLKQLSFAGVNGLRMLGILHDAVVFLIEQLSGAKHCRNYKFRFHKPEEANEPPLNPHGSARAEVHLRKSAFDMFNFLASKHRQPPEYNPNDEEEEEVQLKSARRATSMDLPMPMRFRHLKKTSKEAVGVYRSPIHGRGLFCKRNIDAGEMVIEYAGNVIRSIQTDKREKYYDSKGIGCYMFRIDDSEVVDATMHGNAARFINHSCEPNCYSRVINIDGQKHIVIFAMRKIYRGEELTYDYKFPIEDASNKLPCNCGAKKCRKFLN
smiles,measurement,value
c1cc2cc(c1)C[n+]1ccc(c3ccccc31)NCc1ccc(cc1)CNc1cc[n+](c3ccccc13)C2,Potency,126 µM (active)
